Laboratory results reported in PubChem BioAssay.
Several values for one entry are separate records, joined by “and”; a condition that tells them apart may be missing. Identical values can stand only once. For part of these data: Measured potencies and affinities stand elsewhere. Activity calls are given as the source filed them.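 Rule for the calls, unless noted: active = thallium flux through the channel raised or lowered by more than 3 SD from vehicle-only wells, actives on both sides; inactive = the rest.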

Legend:
[1] = polyglutamine-triggered caspase-3 activation inhibitors, cell-based (AID 1583); conditions: polyglutamine-induced caspase-3 activation, cell assay; stronger effect = higher value;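 tested at 10 µM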
[2] = suppressors of polyQ aggregation in yeast, 75Q-TubU reporter (AID 1593); conditions: Yeast 75Q polyglutamine aggregation reporter
[3] = rescue of polyQ-huntingtin neuronal dysfunction in worms, whole organism, C. elegans mechanosensory neurons, N-terminal huntingtin (AID 1599); conditions: touch response, stronger effect = higher value
[4] = inhibitors of mitochondrial cytochrome c release, biochemical, purified mitochondria (AID 1603); conditions: stronger effect = lower value;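 note: mouse liver mitochondria challenged with calcium chloride; signal normalized to the plate average as 100%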
[5] = inhibitors of polyQ protein aggregation (AID 1604); conditions: polyglutamine-induced protein aggregation inhibition assay; stronger effect = higher value; tested at 2.5 µM
[6] = enhancers of glutamate uptake in motor neurons, MN-1 cell line (AID 1612); conditions: MN-1 motor neuron cells, stronger effect = higher value;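 note: tested at 1 µM final; 0% = mean of DMSO vehicle wells on each plate; positive means more glutamate uptake than control and negative means less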
[7] = suppressors of polyglutamine aggregation in yeast, 75Q-TubH (AID 1616); conditions: S. cerevisiae 75Q-TubH polyglutamine aggregation suppression; stronger effect = higher value
[8] = hESC survival regulators, cell-based (AID 493140; call rule not given here;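 note: cells exposed to compounds for four days before counting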); conditions: human embryonic stem cell survival screen; stronger effect = higher value
[9] = tested on: Hepatitis C virus NS3 helicase; experiment: HCV NS3 helicase inhibitors, primary screen, biochemical, fluorescence polarization, LOPAC1280 library (AID 687035; in the data active = inhibition above about 37%); conditions: Purified HCV NS3 helicase, Cy5-dT15 ssDNA binding fluorescence polarization; stronger effect = higher value; concentration not given here
[10] = modulation of C. elegans fzo-1 (AID 1259413; call rule not given here;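 note: fzo-1 mutant C. elegans worms in liquid wells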); conditions: C. elegans fzo-1 modulator screen, mean read-out; stronger effect = higher value
[11] = viability rescue of complex I mutant cybrids, primary screen, cell-based, galactose medium, ATP luminescence (AID 1645843;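 active = z-score of at least 1.8 in each of two replicates, scored against plate mean and spread of sample wells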;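 note: positive z means more ATP and so rescue of galactose-driven cybrid death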); conditions: complex I mutant cybrid cells, 72 h, stronger effect = higher value
F380Y/beta1 = experiment: modulators of BK channel variants, profiling panel, selectivity assay, cell-based, U2OS BacMam, thallium flux, beta subunits (AID 1259406); conditions: at 30 µM;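 note: initial slope of Thallos dye fluorescence rise after thallium is added; log ratio against the mean of 0.3% DMSO vehicle wells on the same plate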
F380Y/beta4 = experiment: as above; conditions: at 30 µM
R275C = experiment: as above; conditions: at 30 µM
R275C/beta1 = experiment: as above; conditions: at 30 µM
R275C/beta2Delta = experiment: as above; conditions: at 30 µM
R275C/beta4 = experiment: as above; conditions: at 30 µM
R275C/Slo1WT/beta2 = experiment: as above; conditions: at 30 µM
[12] = Cy5 fluorescence interference with SSB-bound oligo, artefact control for HCV NS3 helicase inhibitor project, biochemical, NIH Clinical Collection, E. coli SSB (AID 743268; call rule not given here)
[13] = liver-stage malaria parasite growth inhibition, primary screen, cell-based, HepG2, luciferase luminescence, HepG2 viability (AID 624349; in the data active = parasite load remaining mostly below about 12%, no sharp cut-off; inactive = mostly above about 10%;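 note: 100% = mean of DMSO negative control wells on the same plate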); conditions: P. berghei liver stage in HepG2, luciferase luminescence, concentration not given here; parasite load remaining: stronger effect = lower value; viability: measured here: HepG2 viability without parasites

Compound `CCN(CC)CCNC(=O)c1ccc(N)cc1` has an inhibition [1] of -1.81%, a score [2] of 1.26 and a rescue above control [3] of 9.03. It also gave a cytochrome c release ratio [4] of 1.74, an inhibition of aggregation [5] of 49.4% and a glutamate uptake change [6] of -9.57%. For the same compound, the aggregation suppression score [7] was 1.03, the survival [8] was 12.9 (inactive) and the inhibition [9] was -2% (inactive). The mean signal [10] was 241 (inactive), the z-score [11] was 0.47 (inactive) and -0.57 (inactive) and 0.345 (inactive) and the log fold change Tl+ flux (F380Y/beta1) was 0.0223 (inactive). The log fold change Tl+ flux (F380Y/beta4) was 0.0227 (inactive), the log fold change Tl+ flux (R275C) was 0.0572 (inactive) and the log fold change Tl+ flux (R275C/beta1) was -0.0679 (inactive). The log fold change Tl+ flux (R275C/beta2Delta) was -0.0122 (inactive), the log fold change Tl+ flux (R275C/beta4) was -0.0764 (inactive) and the log fold change Tl+ flux (R275C/Slo1WT/beta2) was -0.03 (inactive).
For `CSc1ccc2c(c1)N(CCC1CCCCN1C)c1ccccc1S2` (stereo not given), the inhibition [1] was 43.3%, the score [2] was 0.94 and the rescue above control [3] was 0. For the same compound, the cytochrome c release ratio [4] was 0.4, the inhibition of aggregation [5] was 7.32% and the glutamate uptake change [6] was -2.39%. The aggregation suppression score [7] was 0.91, the survival [8] was 2.08 (inactive) and the inhibition [9] was -3% (inactive). For the same compound, the fluorescence ratio [12] was 1.05 (inactive), the mean signal [10] was 275 (inactive) and the z-score [11] was -1.38 (inactive) and -1.5 (inactive) and -2.41 (inactive). For the same compound, the log fold change Tl+ flux (F380Y/beta1) was 0.338 (active), the log fold change Tl+ flux (F380Y/beta4) was 0.259 (active) and the log fold change Tl+ flux (R275C) was -0.424 (active). The log fold change Tl+ flux (R275C/beta1) was 0.517 (active), the log fold change Tl+ flux (R275C/beta2Delta) was -0.136 (active) and the log fold change Tl+ flux (R275C/beta4) was 0.753 (active). The log fold change Tl+ flux (R275C/Slo1WT/beta2) was -0.146 (active).
In the case of `Cc1nc2ccccn2c(=O)c1CCN1CCC(C(=O)c2ccc(F)cc2)CC1`, the survival [8] is reported as 8.08 (inactive), the inhibition [9] is reported as -3% (inactive) and the fluorescence ratio [12] is reported as 0.95 (inactive). The mean signal [10] was 234 (inactive), the z-score [11] was -1.02 (inactive) and -0.645 (inactive) and the log fold change Tl+ flux (F380Y/beta1) was 0.0396 (inactive). The log fold change Tl+ flux (F380Y/beta4) was 0.0319 (inactive), the log fold change Tl+ flux (R275C) was -0.025 (inactive) and the log fold change Tl+ flux (R275C/beta1) was -0.0266 (inactive). For the same compound, the log fold change Tl+ flux (R275C/beta2Delta) was -0.0363 (inactive), the log fold change Tl+ flux (R275C/beta4) was -0.0285 (inactive) and the log fold change Tl+ flux (R275C/Slo1WT/beta2) was 0.00703 (inactive).
Work on `CC(C)[N+](C)(CCOC(=O)C1c2ccccc2Oc2ccccc21)C(C)C` yielded an inhibition [1] of 8.5%, a score [2] of 0.96 and a rescue above control [3] of 2.24. For the same compound, the cytochrome c release ratio [4] was 0.77, the inhibition of aggregation [5] was 58.5% and the glutamate uptake change [6] was -0.12%. For the same compound, the aggregation suppression score [7] was 1.09, the survival [8] was 4.92 (inactive) and the inhibition [9] was 0% (inactive). The fluorescence ratio [12] was 1.03 (inactive), the mean signal [10] was 251 (inactive) and the z-score [11] was 0.295 (inactive) and 0.02 (inactive). For the same compound, the log fold change Tl+ flux (F380Y/beta1) was -0.0699 (inactive), the log fold change Tl+ flux (F380Y/beta4) was -0.0221 (inactive) and the log fold change Tl+ flux (R275C) was 0.0289 (inactive). For the same compound, the log fold change Tl+ flux (R275C/beta1) was 0.0122 (inactive), the log fold change Tl+ flux (R275C/beta2Delta) was -0.014 (inactive) and the log fold change Tl+ flux (R275C/beta4) was -0.0395 (inactive). For the same compound, the log fold change Tl+ flux (R275C/Slo1WT/beta2) was -0.0246 (inactive).
`CC(=O)CCCCn1c(=O)c2c(ncn2C)n(C)c1=O` showed an inhibition [1] of 49.3%, a score [2] of 1.37 and a rescue above control [3] of -11.6. The cytochrome c release ratio [4] was 0.83, the inhibition of aggregation [5] was 60.9% and the glutamate uptake change [6] was -0.27%. For the same compound, the aggregation suppression score [7] was 1.44, the survival [8] was 14.1 (inactive) and the inhibition [9] was -4% (inactive). For the same compound, the fluorescence ratio [12] was 1.01 (inactive), the mean signal [10] was 250 (inactive) and the z-score [11] was 0.465 (inactive) and 0.86 (inactive) and 0.55 (inactive). The log fold change Tl+ flux (F380Y/beta1) was -0.00172 (inactive), the log fold change Tl+ flux (F380Y/beta4) was 0.0281 (inactive) and the log fold change Tl+ flux (R275C) was -0.0458 (inactive). For the same compound, the log fold change Tl+ flux (R275C/beta1) was -0.0218 (inactive), the log fold change Tl+ flux (R275C/beta2Delta) was 0.00216 (inactive) and the log fold change Tl+ flux (R275C/beta4) was -0.0339 (inactive). The log fold change Tl+ flux (R275C/Slo1WT/beta2) was -0.000483 (inactive).
Work on `CCN(CC)CCOC(=O)c1ccc(N)cc1` yielded an inhibition [1] of 9.09%, a score [2] of 1.48 and a rescue above control [3] of -15. It also gave a cytochrome c release ratio [4] of 1.16, an inhibition of aggregation [5] of 23.9% and a glutamate uptake change [6] of 22.4%. The aggregation suppression score [7] was 1.46, the survival [8] was 15.7 (inactive) and the inhibition [9] was 0% (inactive). The fluorescence ratio [12] was 1.06 (inactive), the mean signal [10] was 231 (inactive) and the z-score [11] was 0.17 (inactive) and -0.015 (inactive). For the same compound, the log fold change Tl+ flux (F380Y/beta1) was -0.0732 (inactive), the log fold change Tl+ flux (F380Y/beta4) was 0.0148 (inactive) and the log fold change Tl+ flux (R275C) was -0.00878 (inactive). For the same compound, the log fold change Tl+ flux (R275C/beta1) was -0.0214 (inactive), the log fold change Tl+ flux (R275C/beta2Delta) was 0.0278 (inactive) and the log fold change Tl+ flux (R275C/beta4) was -0.0586 (inactive). For the same compound, the log fold change Tl+ flux (R275C/Slo1WT/beta2) was -0.013 (inactive).
In the case of `Nc1ccc(S(=O)(=O)c2ccc(N)cc2)cc1`, the inhibition [1] is reported as 2.36%, the score [2] is reported as 0.97 and the rescue above control [3] is reported as 9.67. It also gave a cytochrome c release ratio [4] of 0.87, an inhibition of aggregation [5] of 66.2% and a glutamate uptake change [6] of -16.9%. For the same compound, the aggregation suppression score [7] was 1.25, the survival [8] was 11.6 (inactive) and the fluorescence ratio [12] was 0.97 (inactive). The mean signal [10] was 228 (inactive), the z-score [11] was -0.16 (inactive) and the log fold change Tl+ flux (F380Y/beta1) was -0.00845 (inactive). The log fold change Tl+ flux (F380Y/beta4) was 0.0288 (inactive), the log fold change Tl+ flux (R275C) was -0.00888 (inactive) and the log fold change Tl+ flux (R275C/beta1) was -0.0191 (inactive). The log fold change Tl+ flux (R275C/beta2Delta) was 0.0154 (inactive), the log fold change Tl+ flux (R275C/beta4) was -0.0181 (inactive) and the log fold change Tl+ flux (R275C/Slo1WT/beta2) was -0.0232 (inactive).
With `CCOc1ccc2ccccc2c1C(=O)N[C@@H]1C(=O)N2[C@@H]1SC(C)(C)[C@@H]2C(=O)O` the survival [8] was 3.33 (inactive), the parasite load remaining [13] was 85.4% (inactive) and 87.9% (inactive) and the viability [13] was 103% and 91.5%. For the same compound, the fluorescence ratio [12] was 1.06 (inactive), the mean signal [10] was 253 (inactive) and the z-score [11] was 0.835 (inactive). The log fold change Tl+ flux (F380Y/beta1) was -0.0293 (inactive), the log fold change Tl+ flux (F380Y/beta4) was -0.0322 (inactive) and the log fold change Tl+ flux (R275C) was -0.00323 (inactive). The log fold change Tl+ flux (R275C/beta1) was 0.00845 (inactive), the log fold change Tl+ flux (R275C/beta2Delta) was 0.0249 (inactive) and the log fold change Tl+ flux (R275C/beta4) was -0.041 (inactive). The log fold change Tl+ flux (R275C/Slo1WT/beta2) was 0.0157 (inactive).
With `CC(C)(C)NC[C@H](O)COc1nsnc1N1CCOCC1` the survival [8] was 4.17 (inactive), the parasite load remaining [13] was 64.7% (inactive) and 81.2% (inactive) and 46% (inactive) and the viability [13] was 97.8% and 98% and 104%. The fluorescence ratio [12] was 0.99 (inactive), the mean signal [10] was 275 (inactive) and the z-score [11] was 0.57 (inactive) and -0.2 (inactive) and 0.33 (inactive). For the same compound, the log fold change Tl+ flux (F380Y/beta1) was -0.0365 (inactive), the log fold change Tl+ flux (F380Y/beta4) was 0.0021 (inactive) and the log fold change Tl+ flux (R275C) was -0.000858 (inactive). For the same compound, the log fold change Tl+ flux (R275C/beta1) was -0.0605 (inactive), the log fold change Tl+ flux (R275C/beta2Delta) was -0.0488 (inactive) and the log fold change Tl+ flux (R275C/beta4) was -0.0714 (inactive). For the same compound, the log fold change Tl+ flux (R275C/Slo1WT/beta2) was -0.0819 (inactive).
